This note sets out measurements from the supplement of paper PMC13380429.

Test [1] has as its system Vero E6 infected with SARS-CoV-2. Briefly: morphology score (similarity to uninfected cells); higher = more like uninfected cells. The conditions noted are these: 24 h.
Test [2] has the same test system. The test is described as follows: SARS-CoV-2 infection rate relative to infected DMSO; higher = more infection, active = 60 or less. The conditions noted are these: 24 h.

Take `COc1ccc(C(=O)Nc2c(Cl)cncc2Cl)cc1OC1CCCC1` [piclamilast] (10 µM): in test [1], the morphology score came out at 0.363. For the same compound, the SARS-CoV-2 infection rate in test [2] was 107% (inactive).

`CCCCc1nc(Cl)c(CO)n1Cc1ccc(-c2ccccc2-c2nnn[nH]2)cc1` [losartan] (10 µM) had a morphology score in test [1] of 0.0837. In addition, in test [2], the SARS-CoV-2 infection rate was 99.5% (inactive).

Take `CCC(C)(C)C(=O)C(=O)N1CCC[C@H]1C(=O)OCCCc1cccnc1` (10 µM): the morphology score in test [1] is -0.0394. For the same compound, the SARS-CoV-2 infection rate in test [2] is 116% (inactive).

In test [1], `CCS(=O)(=O)N(C)[C@H]1c2cc(C#N)ccc2OC(C)(C)[C@@H]1O` [chromanol-293B-(-)-[3R,4S]] (10 µM) showed a morphology score of 0.135. The SARS-CoV-2 infection rate in test [2] was 104% (inactive).

`CCOC(=O)C1=C(C)NC(C)=C(C(=O)OC)[C@@H]1c1cccc([N+](=O)[O-])c1` (racemic) [nitrendipine] (10 µM) returned a morphology score in test [1] of -0.062. The SARS-CoV-2 infection rate in test [2] was 112% (inactive).

Take `O=C(Nc1ccc(-c2ccnc(Nc3ccc(N4CCOCC4)cc3)n2)cc1)C1CCCN1` (configuration not stated) (10 µM): the morphology score in test [1] turned out to be 0.607. Besides, the SARS-CoV-2 infection rate in test [2] was 73.5% (inactive).

`CC1(C)CC(O)CC(C)(C)N1[O]` [tempol] (10 µM) gave a morphology score in test [1] of 0.209. The SARS-CoV-2 infection rate in test [2] is 97% (inactive).

The compound `Nc1ccc(C(=O)Oc2ccccc2)c(O)c1` [phenyl-aminosalicylate] (10 µM) registered a morphology score in test [1] of 0.0987. The SARS-CoV-2 infection rate in test [2] was 104% (inactive).

In turn, `N#Cc1ccc(Oc2ccc3c(c2)COB3O)cc1` [crisaborole] (10 µM) displayed a morphology score in test [1] of 0.0741. Moreover, in test [2], the SARS-CoV-2 infection rate was 105% (inactive).

`COc1cc2ncnc(Nc3cccc(Cl)c3)c2cc1OC` [tyrphostin-AG-1478] (10 µM) gave a morphology score in test [1] of -0.318. Besides, the SARS-CoV-2 infection rate in test [2] was 118% (inactive).

Compound `CCCC[N+]1(C)[C@@H]2C[C@@H](OC(=O)[C@H](CO)c3ccccc3)C[C@H]1[C@@H]1O[C@@H]12` (some centres not stated) [butylscopolamine-bromide] (10 µM) displayed a morphology score in test [1] of 0.191. Besides, the SARS-CoV-2 infection rate in test [2] was 102% (inactive).
